# In the supplement of paper PMC8728848:
# The entries come from a sample that favours the strongest signals as a whole.
# B1: UDA (Urtica dioica), P11218 (protein)
# chain: MMMRFLSAVVIMSSAMAVGLVSAQRCGSQGGGGTCPALWCCSIWGWCGDSEPYCGRTCENKCWSGERSDHRCGAAVGNPPCGQDRCCSVHGWCGGGNDYCSGSKCQYRCSSSVRGPRVALSGNSTANSIGNVVVTEPLFDQMFSHRKDCPSQGFYSYHSFLVAAESFPAFGTIGDVATRKREVAAFLAHISQATSGERSDVENPHAWGLCHINTTTVTENDFCTSSDWPCAAGKKYSPRGPIQLTHNFNYGLAGQAIGEDLIQNPDLVEKDPIISFKTALWFWMSQHDNKPSCHDIVLNANSAANRIPNKGVIGNIISRAFGHDDFAVRSSSIGFYKRYCDMLGVSYGHDLKYWFDNTPSSEFQRIQMRVAA
# Columns and labels:
# Assay in all cases: glycan array binding signal (z-score within array); higher = stronger binding
# Conditions in all cases: glycan notation: IUPAC condensed, linker removed
# [1] = biological target: GlcNAc(a1-4)Gal(b1-4)GlcNAc
# Summary of the method: (§1)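 Glycan array data were curated from 3228 arrays in the Consortium for Functional Glycomics database and kept only where the protein sequence was available. Glycan names were converted to IUPAC-condensed notation, and columns mapping to the same glycan were averaged. The binding signal is a within-array Z-score, averaged across arrays of the same protein sequence at different concentrations or buffers and across linkers. Negative Z-scores can be read as non-binding.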
# [2] = biological target: GlcNAc(b1-2)[GlcNAc(b1-4)]Man(a1-3)[GlcNAc(b1-2)Man(a1-6)]Man(b1-4)GlcNAc(b1-4)GlcNAc
# Summary of the method: as §1
# [3] = biological target: GlcNAc(b1-2)[GlcNAc(b1-6)]Man(a1-6)[GlcNAc(b1-2)Man(a1-3)]Man(b1-4)GlcNAc(b1-4)[Fuc(a1-6)]GlcNAc
# Summary of the method: as §1
# [4] = biological target: GlcNAc(b1-3)Gal(b1-3)GalNAc
# Summary of the method: as §1
# [5] = biological target: GlcNAc(b1-3)Gal(b1-4)GlcNAc(b1-3)Gal(b1-4)GlcNAc(b1-2)Man(a1-3)[GlcNAc(b1-3)Gal(b1-4)GlcNAc(b1-3)Gal(b1-4)GlcNAc(b1-2)Man(a1-6)]Man(b1-4)GlcNAc(b1-4)[Fuc(a1-6)]GlcNAc
# Summary of the method: as §1
# [6] = biological target: GlcNAc(b1-3)Gal(b1-4)GlcNAc(b1-3)GalNAc
# Summary of the method: as §1
# [7] = biological target: GlcNAc(b1-3)Man
# Summary of the method: as §1
# [8] = biological target: GlcNAc(b1-4)GlcNAc(b1-4)GlcNAc
# Summary of the method: as §1
# [9] = biological target: GlcNAc(b1-4)GlcNAc(b1-4)GlcNAc(b1-4)GlcNAc(b1-4)GlcNAc
# Summary of the method: as §1
# [10] = biological target: GlcNAc(b1-6)Gal(b1-4)GlcNAc
# Summary of the method: as §1
# [11] = biological target: Kdn(a2-3)Gal(b1-4)Glc
# Summary of the method: as §1
# [12] = biological target: Man(a1-2)Man(a1-3)[Man(a1-2)Man(a1-6)]Man(a1-6)[Man(a1-2)Man(a1-2)Man(a1-3)]Man(b1-4)GlcNAc(b1-4)GlcNAc
# Summary of the method: as §1
# [13] = biological target: Man(a1-2)Man(a1-3)[Man(a1-2)Man(a1-6)]Man(a1-6)[Man(a1-3)[Man(a1-6)]Man(a1-6)]Man(b1-4)GlcNAc(b1-4)GlcNAc
# Summary of the method: as §1
# [14] = biological target: Man(a1-2)Man(a1-3)[Man(a1-6)]Man(a1-6)[Man(a1-2)Man(a1-3)]Man(b1-4)GlcNAc(b1-4)GlcNAc
# Summary of the method: as §1
# [15] = biological target: Man(a1-2)Man(a1-6)[Man(a1-3)]Man(a1-6)[Man(a1-2)Man(a1-2)Man(a1-3)]Man(b1-4)GlcNAc(b1-4)GlcNAc
# Summary of the method: as §1
# [16] = biological target: Man(a1-3)[Man(a1-6)]Man(a1-6)[Man(a1-2)Man(a1-3)]Man(b1-4)GlcNAc(b1-4)GlcNAc
# Summary of the method: as §1
# [17] = biological target: Man(a1-3)[Man(a1-6)]Man(a1-6)[Man(a1-3)]Man(b1-4)GlcNAc(b1-4)GlcNAc
# Summary of the method: as §1
# [18] = biological target: Man(a1-3)[Man(a1-6)]Man(b1-4)GlcNAc(b1-4)GlcNAc
# Summary of the method: as §1
# [19] = biological target: Neu5Ac(a2-3)Gal(b1-3)GlcNAc
# Summary of the method: as §1
# [20] = biological target: Neu5Ac(a2-3)Gal(b1-3)GlcNAc(b1-4)Gal(b1-4)Glc
# Summary of the method: as §1
# [21] = biological target: Neu5Ac(a2-3)Gal(b1-3)[GlcNAc(b1-6)]GalNAc
# Summary of the method: as §1
# [22] = biological target: Neu5Ac(a2-3)Gal(b1-3)[Neu5Ac(a2-3)Gal(b1-4)]GlcNAc
# Summary of the method: as §1
# [23] = biological target: Neu5Ac(a2-3)Gal(b1-3)[Neu5Ac(a2-6)]GlcNAc(b1-3)[Fuc(a1-3)[Gal(b1-4)]GlcNAc(b1-6)]Gal(b1-4)Glc
# Summary of the method: as §1
# [24] = biological target: Neu5Ac(a2-3)Gal(b1-4)GlcNAc(b1-2)Man(a1-3)[GlcNAc(b1-4)][Neu5Ac(a2-3)Gal(b1-4)GlcNAc(b1-2)Man(a1-6)]Man(b1-4)GlcNAc(b1-4)GlcNAc
# Summary of the method: as §1
# [25] = biological target: Neu5Ac(a2-3)Gal(b1-4)GlcNAc(b1-2)Man(a1-3)[Neu5Ac(a2-3)Gal(b1-4)GlcNAc(b1-2)Man(a1-6)]Man(b1-4)GlcNAc(b1-4)[Fuc(a1-6)]GlcNAc
# Summary of the method: as §1
# [26] = biological target: Neu5Ac(a2-3)Gal(b1-4)GlcNAc(b1-3)Gal(b1-4)GlcNAc(b1-3)Gal(b1-4)GlcNAc(b1-2)Man(a1-3)[Neu5Ac(a2-3)Gal(b1-4)GlcNAc(b1-3)Gal(b1-4)GlcNAc(b1-3)Gal(b1-4)GlcNAc(b1-2)Man(a1-6)]GalNAc
# Summary of the method: as §1
# [27] = biological target: Neu5Ac(a2-3)Gal(b1-4)GlcNAc(b1-3)Gal(b1-4)GlcNAc(b1-3)[Neu5Ac(a2-3)Gal(b1-4)GlcNAc(b1-3)Gal(b1-4)GlcNAc(b1-6)]GalNAc
# Summary of the method: as §1
# [28] = biological target: Neu5Ac(a2-3)Gal(b1-4)[Fuc(a1-3)]GlcNAc
# Summary of the method: as §1
# [29] = biological target: Neu5Ac(a2-3)Gal(b1-4)[Fuc(a1-3)]GlcNAc(b1-3)Gal(b1-4)GlcNAc
# Summary of the method: as §1
# [30] = biological target: Neu5Ac(a2-3)[GalNAc(b1-4)]Gal(b1-4)Glc
# Summary of the method: as §1
binder,measurement,setting,value
B1,glycan array binding signal (z-score),[1],0.188
same,glycan array binding signal (z-score),[2],0.083
same,glycan array binding signal (z-score),[3],-0.162
same,glycan array binding signal (z-score),[4],-0.181
same,glycan array binding signal (z-score),[5],0.026
same,glycan array binding signal (z-score),[6],-0.182
same,glycan array binding signal (z-score),[7],-0.17
same,glycan array binding signal (z-score),[8],2.6
same,glycan array binding signal (z-score),[9],2.39
same,glycan array binding signal (z-score),[10],-0.173
same,glycan array binding signal (z-score),[11],-0.168
same,glycan array binding signal (z-score),[12],4.32
same,glycan array binding signal (z-score),[13],4.79
same,glycan array binding signal (z-score),[14],4.54
same,glycan array binding signal (z-score),[15],8.27
same,glycan array binding signal (z-score),[16],10.8
same,glycan array binding signal (z-score),[17],5.89
same,glycan array binding signal (z-score),[18],6.43
same,glycan array binding signal (z-score),[19],-0.164
same,glycan array binding signal (z-score),[20],-0.174
same,glycan array binding signal (z-score),[21],-0.176
same,glycan array binding signal (z-score),[22],-0.25
same,glycan array binding signal (z-score),[23],-0.177
same,glycan array binding signal (z-score),[24],-0.174
same,glycan array binding signal (z-score),[25],-0.169
same,glycan array binding signal (z-score),[26],-0.024
same,glycan array binding signal (z-score),[27],-0.161
same,glycan array binding signal (z-score),[28],-0.19
same,glycan array binding signal (z-score),[29],-0.171
same,glycan array binding signal (z-score),[30],-0.189
